Records with an inconclusive call do not appear. Active and inactive are the calls of the source. Unless noted, the call rests on the fitted dose curve; in most records, active means well fitted curve in either direction with a large enough effect (not every such curve was filed as active); inconclusive means small, poorly fitted or top-dose-only effect, or another doubt; inactive means flat fitted curve, though single readings scatter.
How the values were obtained:
[1] = molecular target: Lysosomal acid glucosylceramidase (Homo sapiens) (UniProt P04062); experiment: Glucocerebrosidase-p2 (AID 348; in the data active means potency below about 10 µM; further: potency means the concentration at half of the fitted maximal effect); details: purified GBA, blue fluorogenic substrate, 40 min
Lysosomal acid glucosylceramidase (Homo sapiens), sequence (P04062 whole entry, looked up): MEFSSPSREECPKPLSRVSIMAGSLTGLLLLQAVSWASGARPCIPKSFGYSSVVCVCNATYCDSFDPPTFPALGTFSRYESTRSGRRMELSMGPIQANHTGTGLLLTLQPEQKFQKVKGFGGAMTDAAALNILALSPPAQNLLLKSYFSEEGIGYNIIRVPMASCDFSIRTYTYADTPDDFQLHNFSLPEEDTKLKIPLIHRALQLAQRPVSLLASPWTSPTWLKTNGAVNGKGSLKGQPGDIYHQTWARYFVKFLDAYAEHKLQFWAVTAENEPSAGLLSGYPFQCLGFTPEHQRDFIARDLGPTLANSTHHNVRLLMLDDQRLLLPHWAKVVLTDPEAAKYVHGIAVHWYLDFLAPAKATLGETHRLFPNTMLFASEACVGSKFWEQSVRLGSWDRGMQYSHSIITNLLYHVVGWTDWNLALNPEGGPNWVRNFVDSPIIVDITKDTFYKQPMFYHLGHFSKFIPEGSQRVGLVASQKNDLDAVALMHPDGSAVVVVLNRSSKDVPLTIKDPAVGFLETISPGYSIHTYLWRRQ
Method in brief: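 Normal human glucocerebrosidase (0.2 nM) with blue fluorogenic substrate (80 uM final) in citrate/phosphate pH 5.9 with 10mM sodium taurocholate, 0.01% tween-20; 40 min RT, NaOH/glycine stop; fluorescence Ex 365/Em 440; AC50 from a titration from 0.6 nM upwards.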

[2] = AP1 Signaling Pathway (AID 357); details: ME-180 AP-1-bla reporter, EGF-induced, beta-lactamase ratio, 5 h; at 7.69 µM (top of the series) unless noted;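 further: ME-180 reporter cells stimulated with EGF at its EC50 level; on the % scale 0 is the no-effect control and ±100 the full control effect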
Method in brief: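 Modulation of EGF-driven AP-1 transcription was assessed with a beta-lactamase reporter in ME-180 cells. Compound and EC50 EGF were co-incubated 5 hours at 37 °C before 2.5-hour CCF4 loading at room temperature and dual-emission reading.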

[3] = NFAT Signaling Pathway (AID 444); details: Jurkat NFAT-bla M1, carbachol, beta-lactamase ratio, 5 h; at 7.69 µM (top of the series) unless noted;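 further: carbachol stimulus at about its EC50 of 1 µM final; on the % scale 0 is the no-effect control and ±100 the full control effect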
Method in brief: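 Jurkat cells with NFAT-driven β-lactamase reporter and co-expressed M1 receptor, stimulated with carbachol (final 1 uM, ~EC50), compound titration, 5 h at 37 °C. CCF4 loaded 1 h at RT; 460/530 nm ratio gave %activity and AC50.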

[4] = Stat Signaling Pathway (AID 446); details: ME-180 (cervical carcinoma) SIE beta-lactamase reporter, IL-6 stimulated, 5 h; at 7.69 µM (top of the series) unless noted;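 further: ME-180 cervical cancer cells given 40 pM IL-6 alongside compound; SIE-controlled beta-lactamase reporter measured as 460/530 nm FRET emission ratio; on the % scale 0 is the no-effect control and ±100 the full control effect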
Method in brief: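 FRET read-out (405 nm excitation, 460/530 nm emission) of a beta-lactamase reporter under a STAT-inducible element in ME-180 cervical carcinoma cells. Cells with compound receive 40 pM IL-6 for 5 h. Values are normalised to AC90 stimulation and AC90 JAK-inhibitor controls.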

[5] = molecular target: Glucocorticoid receptor (Homo sapiens) (UniProt P04150); experiment: GR-EFC Redistribution (AID 451; calls by dose curve; further: potency means the concentration at half of the fitted maximal effect); details: CHO-K1 GR-EFC translocation, beta-gal luminescence, 2 h
Glucocorticoid receptor (Homo sapiens), sequence (P04150 whole entry, looked up, the tested form may be a part): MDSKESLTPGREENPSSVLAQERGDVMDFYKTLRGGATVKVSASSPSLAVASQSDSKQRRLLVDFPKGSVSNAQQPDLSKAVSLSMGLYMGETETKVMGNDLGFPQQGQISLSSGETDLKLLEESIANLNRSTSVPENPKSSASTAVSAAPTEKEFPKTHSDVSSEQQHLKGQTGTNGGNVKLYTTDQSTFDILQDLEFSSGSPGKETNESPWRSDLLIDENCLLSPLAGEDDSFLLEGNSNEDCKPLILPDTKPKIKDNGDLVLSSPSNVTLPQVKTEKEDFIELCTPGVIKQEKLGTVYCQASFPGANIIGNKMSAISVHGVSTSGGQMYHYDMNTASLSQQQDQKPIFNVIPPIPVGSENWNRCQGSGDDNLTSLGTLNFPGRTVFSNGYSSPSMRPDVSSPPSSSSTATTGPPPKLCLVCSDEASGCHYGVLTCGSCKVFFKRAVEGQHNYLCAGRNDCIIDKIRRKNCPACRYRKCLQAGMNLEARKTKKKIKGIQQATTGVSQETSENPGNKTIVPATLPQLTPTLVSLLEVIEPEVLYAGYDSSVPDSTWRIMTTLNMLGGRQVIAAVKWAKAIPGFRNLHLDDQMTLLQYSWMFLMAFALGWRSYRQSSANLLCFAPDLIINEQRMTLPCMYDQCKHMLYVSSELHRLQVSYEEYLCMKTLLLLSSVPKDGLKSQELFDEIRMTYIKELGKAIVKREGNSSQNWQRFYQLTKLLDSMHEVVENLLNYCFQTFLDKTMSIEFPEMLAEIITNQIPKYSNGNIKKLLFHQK
Method in brief: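 CHO-K1 cells expressing nuclear EA and GR-ED fragments of b-gal; compounds titrated up to 46 uM final, 2 h at 37 C. GR nuclear translocation read as complemented b-gal luminescence after 1 h RT detection.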

[6] = molecular target: Mitogen-activated protein kinase 10 (Mus musculus) (UniProt Q61831); experiment: JNK3 AlphaScreen Assay (AID 530); details: JNK3 lysate, c-Jun phosphorylation; series mostly up to 57.1 µM;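 further: kinase came from lysate of stimulated human HepG2 cells; signal reports phosphorylation of biotinylated GST-cJun 1-79 at Ser73 with 10 µM ATP; on the % scale 0 is the no-effect control and ±100 the full control effect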
Method in brief: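 HepG2 lysate (IL-1b/TNFa pre-activated) + biotin-GST-cJun 1-79 + anti-pSer73 cJun; cpd titration, 15 min RT; ATP 10 uM start; Tris pH 7.6, MgCl2, DTT, vanadate; beads in EDTA buffer; AlphaScreen.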

[7] = molecular target: 3',5'-cyclic-AMP phosphodiesterase 4B (Homo sapiens) (UniProt Q07343); experiment: qHTS Assay for Inhibitors of PDE-IV (AID 607; active means well fitted activation curve with a large enough effect in the main read-out, with a control signal flat, not every such curve was filed as active; further: % of control where 0% means no effect); details: HEK293 ACTOne CNG channel cells, membrane potential fluorescence; series mostly up to 22.9 µM
3',5'-cyclic-AMP phosphodiesterase 4B (Homo sapiens), sequence (Q07343 whole entry, looked up): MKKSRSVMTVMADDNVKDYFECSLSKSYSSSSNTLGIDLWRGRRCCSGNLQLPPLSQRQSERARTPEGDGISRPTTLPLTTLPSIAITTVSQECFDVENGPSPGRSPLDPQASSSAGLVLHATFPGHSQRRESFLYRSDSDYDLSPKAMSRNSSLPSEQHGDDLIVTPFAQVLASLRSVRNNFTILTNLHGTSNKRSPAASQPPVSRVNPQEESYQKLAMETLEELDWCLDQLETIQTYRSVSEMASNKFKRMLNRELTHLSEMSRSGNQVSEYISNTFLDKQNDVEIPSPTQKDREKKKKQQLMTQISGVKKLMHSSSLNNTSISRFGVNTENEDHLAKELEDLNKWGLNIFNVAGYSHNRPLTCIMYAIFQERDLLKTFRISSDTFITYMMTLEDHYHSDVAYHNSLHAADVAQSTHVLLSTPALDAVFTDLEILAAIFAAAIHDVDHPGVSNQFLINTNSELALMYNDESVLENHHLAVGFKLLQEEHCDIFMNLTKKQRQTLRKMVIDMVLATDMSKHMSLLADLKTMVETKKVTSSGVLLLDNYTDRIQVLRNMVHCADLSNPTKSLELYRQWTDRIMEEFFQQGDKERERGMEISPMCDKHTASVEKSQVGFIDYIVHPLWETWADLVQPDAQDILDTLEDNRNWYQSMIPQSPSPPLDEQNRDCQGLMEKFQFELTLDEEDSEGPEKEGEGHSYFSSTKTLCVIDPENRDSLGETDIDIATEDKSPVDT
Method in brief: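 Cell-based read-out of cAMP via a modified cyclic nucleotide-gated channel and membrane potential dye (535/590 nm) in HEK293 cells expressing PDE4 endogenously. Compounds tested up to 22.9 uM final; 100 uM RO 20-1724 reference.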

[8] = qHTS Assay for Lipid Storage Modulators (AID 1519; calls by dose curve); details: Drosophila S3 cells, BODIPY lipid droplet/cell ratio, laser cytometry, cells loaded with oleic acid; for activity change, negative = inhibition: at 57.5 µM (top of the series)
Method in brief: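 Cells seeded at 5,000 per well were treated with compounds over a concentration series and loaded with oleic acid (400 uM, as added). Lipid droplet fluorescence (488 nm excitation, 500-530 nm channel) was read by laser-scanning cytometry and normalized to 20 uM Triacsin C.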

[9] = Primary qHTS for small molecule stabilizers of the endoplasmic reticulum resident proteome: Secreted ER Calcium Modulated Protein (SERCaMP) assay (AID 1508630; active means well fitted curve in the direction sought with a large enough effect; an effect the other way counts as inactive or inconclusive; further: on the % scale 0 is the no-effect control and ±100 the full control effect); details: SH-SY5Y GLuc-SERCaMP (Gaussia luciferase released on ER calcium loss) secretion, thapsigargin, luminescence; series mostly up to 38.4 µM
Method in brief: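 The SH-SY5Y reporter protocol was run at 3 concentrations up to 38.3 uM (primary) or 11 concentrations (follow-up): 16 h compound, 100 nM thapsigargin for 4 h, then extracellular luciferase luminescence.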

[10] = molecular target: Cytochrome P450 3A4 (Homo sapiens) (UniProt P08684); experiment: qHTS Assay for Activators of Cytochrome P450 3A4 (AID 885; active means well fitted curve in the direction sought with a large enough effect; an effect the other way counts as inactive or inconclusive; further: nearly all actives have a fitted effect of over 65% in size; further: potency means the concentration at half of the fitted maximal effect); details: recombinant CYP3A4, Luciferin-PPXE luminescence, 60 min; series mostly up to 57.1 µM
Cytochrome P450 3A4 (Homo sapiens), sequence (P08684 whole entry, looked up): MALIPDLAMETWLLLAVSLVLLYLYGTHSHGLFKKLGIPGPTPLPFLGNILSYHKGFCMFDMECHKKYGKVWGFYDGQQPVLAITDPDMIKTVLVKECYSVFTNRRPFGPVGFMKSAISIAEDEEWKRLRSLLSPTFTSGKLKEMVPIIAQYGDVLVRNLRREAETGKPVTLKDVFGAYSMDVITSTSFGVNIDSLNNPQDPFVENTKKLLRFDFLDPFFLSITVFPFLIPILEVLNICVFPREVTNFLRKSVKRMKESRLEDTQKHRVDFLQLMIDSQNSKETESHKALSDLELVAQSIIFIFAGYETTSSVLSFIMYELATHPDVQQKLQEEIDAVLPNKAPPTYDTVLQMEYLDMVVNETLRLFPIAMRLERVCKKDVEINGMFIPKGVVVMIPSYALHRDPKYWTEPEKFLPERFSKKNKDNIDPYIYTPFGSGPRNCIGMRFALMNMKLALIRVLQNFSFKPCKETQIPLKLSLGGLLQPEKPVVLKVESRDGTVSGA
Method in brief: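 Luminescent readout of luciferin formed from 25 uM Luciferin-PPXE (KM level) by 20 nM CYP3A4 in 200 mM KPO4, with 60 min NADPH-driven reaction at room temperature after 10 min compound exposure. Ketoconazole (57 uM) defined 100% inhibition.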

[11] = molecular target: Cytochrome P450 3A4 (Homo sapiens) (UniProt P08684); experiment: qHTS Assay for Inhibitors and Substrates of Cytochrome P450 3A4 (AID 884; active means well fitted curve in the direction sought with a large enough effect; an effect the other way counts as inactive or inconclusive; further: on the % scale 0 is the no-effect control and ±100 the full control effect; nearly all actives have a fitted effect of over 50% in size); details: recombinant CYP3A4, Luciferin-PPXE luminescence; series mostly up to 57.1 µM
Method in brief: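 Luminescent readout of luciferin produced by CYP3A4 (20 nM) dealkylation of Luciferin-PPXE, 25 uM (its KM). NADPH-driven reaction ran 60 min at RT after 10 min compound preincubation; data scaled to 57 uM ketoconazole as 100% inhibition.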

[12] = measured here: cell count channel max response
[13] = measured here: lipid channel max response

COCC(=O)N1CCC[C@@]2(CCN(c3ccccc3)C2)C1
17.9%: max response [8, 12]
inactive: Potency [1] > 11.4 µM | activity change, negative = inhibition [2] -8.85% | activity change, negative = inhibition [3] -13.7% | activity, negative = inhibition [4] 8.14% | Potency [5] > 46 µM | Potency [6] | Potency [7] | activity change, negative = inhibition [8] -2.7% | outcome [9]
18%: max response [8, 13]

O=S(=O)(c1ccccc1)N1CCC[C@@]2(CCN(c3ncccn3)C2)C1
13%: max response [8, 13]
inactive: Potency [1] > 11.4 µM | activity change, negative = inhibition [2] -0.184% | activity change, negative = inhibition [3] 27.1% | activity, negative = inhibition [4] -4.75% | Potency [5] > 46 µM | Potency [6] | Potency [7] | activity change, negative = inhibition [8] 4.79% | outcome [9]
6.87%: max response [8, 12]

COc1ccccc1CN1CC[C@@]2(CCCN(C(=O)c3cnccn3)C2)C1
17.4%: max response [8, 13]
inactive: Potency [1] > 11.4 µM | activity change, negative = inhibition [2] -0.652% | activity change, negative = inhibition [3] 0.87% | activity, negative = inhibition [4] 9.03% | Potency [5] > 46 µM | Potency [6] | Potency [7] | activity change, negative = inhibition [8] 3.53% | outcome [9]
12.1%: max response [8, 12]

Cc1noc(C)c1C(=O)N1CCC2(CCCN(C(=O)Nc3cccc(C#N)c3)C2)CC1
12.8%: max response [8, 12]
23.7%: max response [8, 13]
inactive: Potency [1] > 11.4 µM | activity change, negative = inhibition [2] -3.54% | activity change, negative = inhibition [3] -25.9% | activity, negative = inhibition [4] -0.0853% | Potency [5] > 46 µM | Potency [6] | Potency [7] | activity change, negative = inhibition [8] 9.42% | outcome [9]

CC(C)CN1CC2(CCN(C(=O)c3cnccn3)CC2)C1
13.2%: max response [8, 12]
inactive: Potency [1] > 11.4 µM | activity change, negative = inhibition [2] -4.93% | activity change, negative = inhibition [3] -25.4% | activity, negative = inhibition [4] -6.85% | Potency [5] > 46 µM | Potency [6] | Potency [7] | activity change, negative = inhibition [8] 3.58% | outcome [9]
20.3%: max response [8, 13]

COCC(=O)N1CCC2(CC1)CN(c1ccccc1)C2
21.1%: max response [8, 13]
15%: max response [8, 12]
inactive: Potency [1] > 11.4 µM | activity change, negative = inhibition [2] -8.7% | activity change, negative = inhibition [3] 2.5% | activity, negative = inhibition [4] 10.6% | Potency [5] > 46 µM | Potency [6] | Potency [7] | activity change, negative = inhibition [8] 4.95% | outcome [9]

CC(=O)N1CCC2(CC1)CN(Cc1cc(C(F)(F)F)cc(C(F)(F)F)c1)C2
27.2%: max response [8, 13]
inactive: Potency [1] > 11.4 µM | activity change, negative = inhibition [2] 2.68% | activity change, negative = inhibition [3] 13.2% | activity, negative = inhibition [4] 11% | Potency [5] > 46 µM | Potency [6] | Potency [7] | activity change, negative = inhibition [8] 4.71% | outcome [9]
20.4%: max response [8, 12]

O=C(c1cnccn1)N1CCC[C@@]2(CCN(Cc3ccccc3)C2)C1
8.78%: max response [8, 12]
13.2%: max response [8, 13]
inactive: Potency [1] > 11.4 µM | activity change, negative = inhibition [2] 5.08% | activity change, negative = inhibition [3] 6.26% | activity, negative = inhibition [4] 1.17% | Potency [5] > 46 µM | Potency [7] | activity change, negative = inhibition [8] 1.97% | outcome [9]

CC(C)CN1CC[C@@]2(CCCN(C(=O)c3ccco3)C2)C1
8.53%: max response [8, 13]
3.5%: max response [8, 12]
inactive: Potency [1] > 11.4 µM | activity change, negative = inhibition [2] -7.86% | activity change, negative = inhibition [3] 7.22% | activity, negative = inhibition [4] -2.85% | Potency [5] > 46 µM | Potency [6] | Potency [7] | Potency [10] | activity change, negative = inhibition [8] 3.8% | outcome [9]

O=C(c1ccncc1)N1CCC[C@@]2(CCN(c3ccncc3)C2)C1
inactive: Potency [1] > 11.4 µM | activity change, negative = inhibition [2] -13.7% | activity change, negative = inhibition [3] -14.9% | Potency [5] > 46 µM | Potency [6] | Potency [7] | activity change, negative = inhibition [8] 3.8% | outcome [9]
9.21%: max response [8, 12]
15%: max response [8, 13]

CC(=O)N1CCC[C@@]2(CCN(Cc3ccc(C#N)cc3)C2)C1
7.32%: max response [8, 12]
8.41%: max response [8, 13]
inactive: Potency [1] > 11.4 µM | activity change, negative = inhibition [2] -11.7% | activity change, negative = inhibition [3] 2.49% | Potency [5] > 46 µM | Potency [6] | Potency [7] | activity change, negative = inhibition [8] 2.62% | outcome [9]

N#Cc1cccc(NC(=O)N2CC3(CCN(C(=O)c4cccc(F)c4)CC3)C2)c1
inactive: Potency [1] > 11.4 µM | activity change, negative = inhibition [2] -1.48% | activity change, negative = inhibition [3] 8.8% | activity, negative = inhibition [4] -8.78% | Potency [5] > 46 µM | Potency [6] | Potency [7] | Potency [11] | activity change, negative = inhibition [8] 4.13% | outcome [9]
25.1%: max response [8, 13]
active: Potency [10] 10 µM
17%: max response [8, 12]

N#Cc1ccc(CN2CC[C@@]3(CCCN(C(=O)c4ccncc4)C3)C2)cc1
inactive: Potency [1] > 11.4 µM | activity change, negative = inhibition [2] -10.1% | activity change, negative = inhibition [3] -7.12% | activity, negative = inhibition [4] 8.24% | Potency [5] > 46 µM | Potency [6] | Potency [7] | activity change, negative = inhibition [8] 4.36% | outcome [9]
26%: max response [8, 13]
17.6%: max response [8, 12]

O=C(c1cccc(F)c1)N1CCC2(CC1)CN(c1ncccn1)C2
active: Potency [10] 25.1 µM
inactive: Potency [1] > 11.4 µM | activity change, negative = inhibition [2] 1.82% | activity change, negative = inhibition [3] -6.5% | activity, negative = inhibition [4] -6.7% | Potency [5] > 46 µM | Potency [6] | Potency [7] | Potency [11] | activity change, negative = inhibition [8] 1.3% | outcome [9]
1.53%: max response [8, 12]
3.53%: max response [8, 13]

— PubChem BioAssay (NCATS)
